Source: PubChem
An excerpt weighted towards active compounds, which were near 3.5% of everything screened.
Bead autofluor = counter-screen for toxin protease inhibitors: compound fluorescence; compound autofluorescence counterscreen, microsphere flow cytometry; hits give high values; fluorescence intensity (no concentration beside the values); 3.1% of 360,000 active; in the data active = fluorescence intensity above about 16000; inconclusive = no clear call, values can overlap the other calls
BoNT-F LC inh = BoNT/F light chain protease inhibitors, primary screen, biochemical, flow cytometry, MLPCN library. Botulinum neurotoxin type F light chain protease (Clostridium botulinum). Multiplex microsphere protease cleavage assay. inhibition, % at 10 µM. 0.22% of 360,000 active; in the data active = inhibition above about 35%, passing the limit was not always enough; inconclusive = no clear call, values can overlap the other calls; also: plate controls were buffer without enzyme for full effect and enzyme alone for no effect
Anthrax LF inh2 = Bacillus anthracis LF protease inhibitors, primary screen, biochemical, multiplex microsphere, MLPCN library | Lethal factor (Bacillus anthracis), P15917 | multiplex microsphere protease cleavage assay | inhibition, % at 10 µM | 0.12% of 360,000 active | AID 588501, 2011; also: plate controls were buffer without enzyme for full effect and enzyme alone for no effect
BoNT A protease = BoNT/A light chain protease inhibitors, primary screen, biochemical, flow cytometry, MLPCN library; Botulinum neurotoxin type A light chain protease (Clostridium botulinum A str. ATCC 3502); multiplex microsphere protease substrate cleavage; inhibition, % at 10 µM; 0.17% of 360,000 active; also: plate controls were buffer without enzyme for full effect and enzyme alone for no effect
An asterisk follows results filed as active. Rule as the data show it, unless noted: active = inhibition above about 30%; inconclusive = no clear call, values can overlap the other calls; inactive = below that.

`COc1ccccc1N(C(=O)c1snc(C(N)=O)c1N)C(C(=O)NCCC(C)C)c1ccco1` (stereo not drawn) gave Bead autofluor 18096*, BoNT-F LC inh 5, Anthrax LF inh2 -2 and BoNT A protease 4.
Screening Cc1ccc(S(=O)(=O)N2[C@@H](c3ccc(F)cc3)C(C(=O)O)=C[C@H]2CC2CCCC2)cc1 returned Bead autofluor 3056, BoNT-F LC inh -9, Anthrax LF inh2 -4 and BoNT A protease 0.
For COCCCN(C(=O)c1cc(C)oc1C)c1c(N)n(CC(C)C)c(=O)[nH]c1=O the results were Bead autofluor 3648, BoNT-F LC inh -10, Anthrax LF inh2 4 and BoNT A protease 0.
For COc1ccc(C(O)c2nc(-c3cc4ccccc4o3)cs2)cc1 (stereo not drawn) the results were Bead autofluor 3751, BoNT-F LC inh -2, Anthrax LF inh2 -5 and BoNT A protease 0.
Screening Cc1ccc(NC(=O)Nc2ccc(C(=O)N3CCOCC3)cc2)cc1 returned Bead autofluor 5896, BoNT-F LC inh 4, Anthrax LF inh2 4 and BoNT A protease 0.
Screening COc1cc2c(cc1OC)CN(C(=O)C1(c3ccccc3)CC1)CC2 returned Bead autofluor 19639*, BoNT-F LC inh 3, Anthrax LF inh2 0 and BoNT A protease inconclusive.
For CCN1C(=O)c2ccccc2S(=O)(=O)c2ccc(C(=O)NCCOC)cc21 the results were Bead autofluor 2966, BoNT-F LC inh 61*, Anthrax LF inh2 10 and BoNT A protease 2.
Cc1cc(N2CCN(S(=O)(=O)c3ccc4c(c3)OCCO4)CC2)n2ncnc2n1 was read as Bead autofluor 23595*, BoNT-F LC inh 0, Anthrax LF inh2 -1 and BoNT A protease -1.
O=C(CSCc1cccc(Cl)c1)NCc1ccc2c(c1)OCO2 was read as Bead autofluor 21289*, BoNT-F LC inh 3, Anthrax LF inh2 -6 and BoNT A protease 2.
CCOc1ccc(-c2cc(C(=O)N3CCN(c4ccccn4)CC3)c3ccccc3n2)cc1 was read as Bead autofluor 22531*, BoNT-F LC inh 0, Anthrax LF inh2 0 and BoNT A protease -1.
CCn1c(NCc2ccco2)nc2c1c(=O)n(C)c(=O)n2C was read as Bead autofluor 21102*, BoNT-F LC inh -2, Anthrax LF inh2 1 and BoNT A protease -1.
`CC(C)Oc1ccc(C(=O)N2CCN(C(=O)c3ccco3)CC2)cc1` gave Bead autofluor 5401, BoNT-F LC inh 4, Anthrax LF inh2 -1 and BoNT A protease 1.
`CCCCc1nnc(SC(C)C(=O)Nc2nccs2)n1C` (stereo not drawn) gave Bead autofluor 5056, BoNT-F LC inh 2, Anthrax LF inh2 -2 and BoNT A protease 2.
For CC(=O)N1N=C(c2ccc3nccnc3c2)CC1c1ccccc1 (stereo not drawn) the results were Bead autofluor 20160*, BoNT-F LC inh 2, Anthrax LF inh2 -8 and BoNT A protease 1.
`O=C(Nc1ccc(OC(F)(F)F)cc1)C1CCCCN1S(=O)(=O)c1ccccc1` (stereo not drawn) gave Bead autofluor 5776, BoNT-F LC inh 8, Anthrax LF inh2 2 and BoNT A protease 3.
O=[N+]([O-])c1ccc(NN=Cc2ccc3c(c2)OCO3)nc1 was read as Bead autofluor 4225, BoNT-F LC inh -5, Anthrax LF inh2 -10 and BoNT A protease -1.
Screening CCOC(=O)C1=C(N)Oc2cc(C)oc(=O)c2C12C(=O)N1c3c(cc(OC)cc32)C(C)=CC1(C)C (stereo not drawn) returned Bead autofluor 23174*, BoNT-F LC inh -1, Anthrax LF inh2 -4 and BoNT A protease inconclusive.
`Cc1nc2c(C(=O)NCc3ccc4c(c3)OCO4)c[nH]n2c(=O)c1Cl` gave Bead autofluor 25275*, BoNT-F LC inh -6, Anthrax LF inh2 2 and BoNT A protease -4.
For O=c1[nH]cnc2c1sc1nc(C(F)F)cc(-c3ccccc3)c12 the results were Bead autofluor 2817, BoNT-F LC inh -4, Anthrax LF inh2 -9 and BoNT A protease 0.
For O=C(Oc1coc(CSc2nnc(NC(=O)C3CC3)s2)cc1=O)c1ccccc1 the results were Bead autofluor 2569, BoNT-F LC inh 0, Anthrax LF inh2 1 and BoNT A protease 63*.
Screening O=C(c1ccncc1)N1CCN(C(=O)c2ccncc2)CC1 returned Bead autofluor 22332*, BoNT-F LC inh -3, Anthrax LF inh2 -5 and BoNT A protease -1.
CCN(CC)CCNC(=O)CCc1c(C)nc2c(c(C)nn2-c2ccc(C)cc2)c1C was read as Bead autofluor 3380, BoNT-F LC inh 8, Anthrax LF inh2 -12 and BoNT A protease -1.
For Cn1c(SCC(=O)c2ccccc2)nnc1-c1ccc(O)cc1 the results were Bead autofluor 20320*, BoNT-F LC inh 3, Anthrax LF inh2 1 and BoNT A protease 1.
Cc1c(C(=O)NCc2ccccn2)sc2nc(-c3ccccc3)cn12 was read as Bead autofluor 4195, BoNT-F LC inh -5, Anthrax LF inh2 -12 and BoNT A protease 0.
For Cc1cccc(NC(=O)c2sc3nc(-c4ccccc4)cn3c2C)n1 the results were Bead autofluor 12530, BoNT-F LC inh 2, Anthrax LF inh2 5 and BoNT A protease 2.
For CCCCc1ccc(NC(=O)COC(=O)c2ccc3ncsc3c2)cc1 the results were Bead autofluor 3673, BoNT-F LC inh -4, Anthrax LF inh2 -2 and BoNT A protease 0.
Screening CC1CCc2c(sc(N)c2C(N)=O)C1 (stereo not drawn) returned Bead autofluor 17162*, BoNT-F LC inh -4, Anthrax LF inh2 1 and BoNT A protease -3.
For COc1ccc(-c2nc3c4ccccc4ccn3c2CN2CCOCC2)cc1OC the results were Bead autofluor 3652, BoNT-F LC inh -5, Anthrax LF inh2 -14 and BoNT A protease 1.
For COC(=O)c1cc(S(=O)(=O)N2CCN(Cc3ccccc3)CC2)cn1C the results were Bead autofluor 6297, BoNT-F LC inh -5, Anthrax LF inh2 -2 and BoNT A protease 0.
For COc1cccc(NC(=O)CN(C)C(=O)CCCc2nc3ccccc3c(=O)[nH]2)c1 the results were Bead autofluor 5373, BoNT-F LC inh 1, Anthrax LF inh2 2 and BoNT A protease 2.
Screening Cc1cn(C2CC(O)C(CO)O2)c(=O)n(Cc2ccccc2)c1=O (stereo not drawn) returned Bead autofluor 3611, BoNT-F LC inh -12, Anthrax LF inh2 -3 and BoNT A protease 0.
Screening Cc1ccccc1C(=O)NC1CCCCCCC1 returned Bead autofluor 3657, BoNT-F LC inh 30, Anthrax LF inh2 -2 and BoNT A protease 0.
Screening CCOC(=O)N1CCN(CC(=O)N2c3ccccc3CC2C)CC1 (stereo not drawn) returned Bead autofluor 25433*, BoNT-F LC inh -3, Anthrax LF inh2 0 and BoNT A protease -3.
O=C(O)c1cccc(CSc2nnc(-c3ccco3)o2)c1 was read as Bead autofluor 5168, BoNT-F LC inh -3, Anthrax LF inh2 -2 and BoNT A protease 0.
